This is an account of results in PubChem BioAssay (NCATS).

Structures are written as SMILES. Inconclusive results are not listed. The source made the active and inactive calls. Calls come from the whole dose curve; as a rule, active = well fitted inhibition curve with a large enough effect; inconclusive = small, poorly fitted or top-dose-only effect; inactive = no such curve, though single readings can be large or run the other way. Where a SMILES comes first, the peptide text is derived from it. [ ]: non-standard residue; d: D form. Ala(indol-2-yl) = N[C@@H](Cc1cc2ccccc2[nH]1)C(=O)O; Aib = CC(C)(N)C(=O)O
% is set by controls: 0 for no effect and ±100 for the full control effect.

For this test, the system named is Zika virus NS2B-NS3 protease (unlinked complex). The test is described as follows: Primary screen GU Rhodamine qHTS for Zika virus inhibitors: Unlinked NS2B-NS3 protease assay (AID 1347159). Note: nearly all actives have a fitted effect of over 60% in size. Conditions: Recombinant ZIKV NS2B-NS3 protease, Rhodamine110 substrate fluorescence; series mostly up to 107 µM; activity change, negative = inhibition: at the top concentration. The gist of the method: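 In dose–response format, inhibition of unlinked protease (25 nM) was measured with 1.5 microM bis-peptide Rhodamine110 substrate. Aprotinin served as the intraplate control.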
As to `CC(=O)O[C@@H]1[C@@H](O)[C@H]2O[C@@H]3C=C(C)[C@@H](O)C[C@]3(CO)[C@]1(C)[C@]21CO1`, the “activity change, negative = inhibition” value is 20.4% (inactive).

As for `CC(C)(NC(=O)[C@@H](N)Cc1ccc(O)cc1)C(=O)N[C@@H](Cc1cc2ccccc2[nH]1)C(=O)N[C@@H](Cc1ccccc1)C(=O)O` (H-Y[Aib][Ala(indol-2-yl)]F-OH), the activity change, negative = inhibition was 11.5% [at 19.1 µM] (inactive).

Regarding `C=C1[C@@H](C)[C@H]2[C@H](Cc3ccccc3)NC(=O)[C@]23[C@H](OC(C)=O)/C=C/[C@](C)(O)C(=O)[C@@H](C)C/C=C/[C@H]3[C@@H]1O`, the “activity change, negative = inhibition” value was 10.9% (inactive).

With `COc1ccc2c3c([nH]c2c1)C(C=C(C)C)N1C(=O)C2CCCN2C(=O)C1C3` (stereo not given), the “activity change, negative = inhibition” value is 11.9% (inactive).

Turning to `CC(=O)OC[C@]12C[C@H](OC(=O)CC(C)C)C(C)=C[C@H]1O[C@@H]1[C@H](O)[C@@H](OC(C)=O)[C@@]2(C)[C@@]12CO2`, the “activity change, negative = inhibition” value was 13.5% [at 57.1 µM] (inactive).

Regarding `CC1=C[C@H]2O[C@@H]3C[C@H]4OC(=O)/C=C/C=C/C(=O)OCC/C(C)=C/C(=O)OC[C@@]2(CC1)[C@]4(C)[C@]31CO1`, the “activity change, negative = inhibition” value is 9.99% [at 57.1 µM] (inactive).

In the case of `CC(=O)OC[C@]12C[C@H](OC(=O)CC(C)C)C(C)=C[C@H]1O[C@@H]1[C@H](O)[C@@H](O)[C@@]2(C)[C@]12CO2`, the “activity change, negative = inhibition” value is -3.51% [at 57.1 µM] (inactive).

Turning to `CC(=O)OC[C@]12C[C@H](OC(=O)CC(C)C)C(C)=C[C@H]1O[C@@H]1[C@H](O)C[C@@]2(C)[C@]12CO2`, the “activity change, negative = inhibition” value is -22.5% [at 57.1 µM] (inactive).

For `Cc1c(Cl)c(OCC(=O)N2CCN(C)CC2)nc2sc(C(=O)NC3CC3)c(N)c12`, the “activity change, negative = inhibition” value is 3.93% (inactive).

Take `CO[C@H]1[C@H](O)[C@H](O[C@H]2CC[C@]3(C=O)C4CC[C@]5(C)[C@H](C6=CC(=O)OC6)CC[C@]5(O)C4CC[C@@H]3C2)O[C@@H](C)[C@@H]1O` (stereo not given in full): the “activity change, negative = inhibition” value is 12.9% [at 57.1 µM] (inactive).
